Experimental data published in PubChem BioAssay (NCI).
This is part of a sample that, as a whole, favours compounds with a hit. Of some 83,000 tested, about 20% had one in any assay.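 Percent growth is the endpoint: 0 to 100 indicates growth inhibition (40 means 60% inhibition), 0 means no net growth, and negative values indicate cell death.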 Active and inactive are the calls of the source. How the source made its calls: active means growth percent below 10; inactive means the rest.

Test system: ACHN renal
Experiment: NCI-60 one-dose screen, 48 h (100 = growth as untreated, 0 = no growth, -100 = all killed)
Conditions: 10 µM

| SMILES | growth |
| --- | --- |
| Cc1ccc(C(=O)/C=C/c2ccccc2)s1 | 121% (inactive) |
| CCCCC/C=C/C/C=C/CCCCCCCC1=NC(C)(C)CN1C(C)C | 32.9% (inactive) |
| CCOC(=O)c1cc(C(=O)c2ccc(F)cc2F)n2ccccc12 | 97.1% (inactive) |
| CC1=CC2C(C(O)CC3(C)C2CC(C)C32OCOC23COCO3)C2(C)C/C(=C/O)C(=O)C=C12 (stereo not given) | 8.9% (active) |
| Cc1ccc(C)c(COc2cc(NC(=O)c3ccc4c(c3)OCO4)ccc2N(C)S(C)(=O)=O)c1 | 29.3% (inactive) |
| O=C(/C=C/C=C/c1c(C2CC2)nc2ccccc2c1-c1ccc(F)cc1)c1cccs1 | -42.6% (active) |

Test system: CAKI-1 renal
Experiment: as above
Conditions: 10 µM

| SMILES | growth |
| --- | --- |
| COc1ccc(-c2csc(NC(=O)c3ccc(Cc4n[nH]c(=O)c5cccnc45)cc3)n2)cc1 | 84.5% (inactive) |
| COc1ccccc1/C=N\N/C(N)=N\N=C\c1ccccc1OC | -7% (active) |
| O=c1cn[nH]c2ccc(Br)cc12 | 113% (inactive) |
| OCCn1cccn1 | 86.4% (inactive) |
| O=C(CCC(C(=O)c1ccccc1)c1ccccc1)c1ccccc1 (stereo not given) | 52% (inactive) |
| CCOC(=O)CSc1nc(-c2cc(OC)ccc2OC)cc(-c2ccc(OC)cc2)c1C#N | 83.4% (inactive) |
| COc1cccc(C2C(C#N)=C(N)Oc3cc(N)ccc32)c1 (stereo not given) | 31.9% (inactive) |
| CN(C)CCOc1cccc(-c2nc3sccn3c2-c2ccnc(S(C)(=O)=O)n2)c1 | 99.5% (inactive) |
| CCN(CC)CCCC(C)Nc1c2ccc(Cl)cc2nc2ccc(OC)cc12 (stereo not given) | 1.55% (active) |
| CNS(=O)(=O)Oc1ccc(-c2ccc3occc3c2)cc1 | 93.3% (inactive) |
| O=C1c2ccccc2C(=O)N1CCCCNc1ccccc1 | 101% (inactive) |
| Cc1ccc(NC(=S)NNC(=S)Nc2ccc(C)cc2)cc1 | 67.8% (inactive) |
| C[C@@H](C[C@H](CCO)c1ccccc1)c1ccc2ccccc2c1 | 10.5% (inactive) |
| CN(C)c1ccc(/C=N/NC(=O)c2ccccc2Nc2cccc(C(F)(F)F)c2)cc1 | 77.7% (inactive) |
| CS(=O)(=O)c1nccc(-c2c(-c3cccc(OCCN4CCOCC4)c3)nc3sccn23)n1 | 85.3% (inactive) |
| O=C(CCCSc1nc(-c2ccccc2)cc(-c2ccc(Cl)cc2)n1)NO | 2.37% (active) |
| CC(=O)COc1ccc(Cl)cc1Cl | 107% (inactive) |
| COCCn1cc(-c2nc(-c3cccnc3)cs2)c2cc(F)ccc21 | 103% (inactive) |
| Nc1nc(N)c(N)c(Nc2ccc(CCO)cc2)n1 | 100% (inactive) |
| NC1=NC(c2ccccc2)C2=C(N1)/C(=C/c1ccccc1)CCC2 (stereo not given) | 93.8% (inactive) |
| CCn1cc(C(=O)O)c(=O)c2cc(F)c(N3CCNCC3)cc21 | 96.5% (inactive) |
| COC1=CC(=O)OC(c2ccc(OC)cc2)C1 (stereo not given) | 85.8% (inactive) |
| Cc1ccc(C(=O)/C=C/c2ccccc2)s1 | 92.4% (inactive) |
| CCCCC/C=C/C/C=C/CCCCCCCC1=NC(C)(C)CN1C(C)C | 26.9% (inactive) |
| Cc1ccc(C)c(COc2cc(NC(=O)c3ccc4c(c3)OCO4)ccc2N(C)S(C)(=O)=O)c1 | 15.6% (inactive) |

Test system: A498 renal
Experiment: as above
Conditions: 10 µM

| SMILES | growth |
| --- | --- |
| COc1ccc(-c2csc(NC(=O)c3ccc(Cc4n[nH]c(=O)c5cccnc45)cc3)n2)cc1 | 95.8% (inactive) |
| COc1ccccc1/C=N\N/C(N)=N\N=C\c1ccccc1OC | -66.5% (active) |
| OCCn1cccn1 | 94.2% (inactive) |
| NS(=O)(=O)c1ccc(N2N=C(c3ccccc3)CCC2=O)cc1 | 83% (inactive) |
| COc1ccccc1N1CCCSC1=Nc1ccccc1 | 99.8% (inactive) |
| CC(C)N(CCOc1cccc(-c2nc3sccn3c2-c2ccnc(S(C)(=O)=O)n2)c1)C(C)C | 53.2% (inactive) |
| O=C(CCC(C(=O)c1ccccc1)c1ccccc1)c1ccccc1 (stereo not given) | 80.6% (inactive) |
| COc1cccc(C2C(C#N)=C(N)Oc3cc(N)ccc32)c1 (stereo not given) | 1.48% (active) |
| CN(C)CCOc1cccc(-c2nc3sccn3c2-c2ccnc(S(C)(=O)=O)n2)c1 | 59.6% (inactive) |
| CCN(CC)CCCC(C)Nc1c2ccc(Cl)cc2nc2ccc(OC)cc12 (stereo not given) | 74% (inactive) |
| CC(C1=C(CN(C(=O)Cc2cn(-c3ccccc3)nc2-c2ccc(Cl)cc2)C(C)C)Cc2ccccc21)c1ccccn1 (stereo not given) | 50.6% (inactive) |
| CNS(=O)(=O)Oc1ccc(-c2ccc3occc3c2)cc1 | 102% (inactive) |
| O=C1c2ccccc2C(=O)N1CCCCNc1ccccc1 | 70.2% (inactive) |
| Cc1ccc(S(=O)(=O)N(C)CCCCCC(=O)O)cc1 | 110% (inactive) |
| CCN(CC)CCNc1ccc(C)c2sc3cc(Cl)ccc3c(=O)c12 | 53.5% (inactive) |
| O=C(/C=C/c1cccc(B(O)O)c1)c1cccc(B(O)O)c1 | 65.5% (inactive) |
| Cc1ccc(NC(=S)NNC(=S)Nc2ccc(C)cc2)cc1 | 73.4% (inactive) |

| SMILES | growth |
| --- | --- |
| C[C@@H](C[C@H](CCO)c1ccccc1)c1ccc2ccccc2c1 | -0.126% (active) |
| CCN(CC)CCN1c2nc3ccccc3cc2Sc2cc3ccccc3nc21 | 25.7% (inactive) |
| CN(C)c1ccc(/C=N/NC(=O)c2ccccc2Nc2cccc(C(F)(F)F)c2)cc1 | 1.42% (active) |
| CS(=O)(=O)c1nccc(-c2c(-c3cccc(OCCN4CCOCC4)c3)nc3sccn23)n1 | 59.2% (inactive) |
| O=C(CCCSc1nc(-c2ccccc2)cc(-c2ccc(Cl)cc2)n1)NO | -15.3% (active) |
| CC(=O)COc1ccc(Cl)cc1Cl | 82.9% (inactive) |
| Cc1ccc(C2NC(=S)N3C(c4ccc(C)cc4)NC(=S)N23)cc1 (stereo not given) | 49.6% (inactive) |
| Nc1nc(N)c(N)c(Nc2ccc(CCO)cc2)n1 | 92.8% (inactive) |
| CN(C)CCCSc1ccccc1NC1=C(Cl)C(=O)C(Nc2ccccc2SCCCN(C)C)=C(Cl)C1=O | 105% (inactive) |
| CCOC(=O)c1cc(C(=O)c2cc(OC)c(OC)c(OC)c2)n2c1ccc1c3cccnc3ccc12 | 60.6% (inactive) |
| NC1=NC(c2ccccc2)C2=C(N1)/C(=C/c1ccccc1)CCC2 (stereo not given) | 75% (inactive) |
| CCn1cc(C(=O)O)c(=O)c2cc(F)c(N3CCNCC3)cc21 | 117% (inactive) |
| COC1=CC(=O)OC(c2ccc(OC)cc2)C1 (stereo not given) | 96.4% (inactive) |
| Cc1ccc(C(=O)/C=C/c2ccccc2)s1 | 90.5% (inactive) |
| CCOC(=O)c1cc(C(=O)c2ccc(F)cc2F)n2ccccc12 | 87.9% (inactive) |
| Cc1ccc(C)c(COc2cc(NC(=O)c3ccc4c(c3)OCO4)ccc2N(C)S(C)(=O)=O)c1 | -11.3% (active) |
| O=C(/C=C/C=C/c1c(C2CC2)nc2ccccc2c1-c1ccc(F)cc1)c1cccs1 | -21.7% (active) |
